The source of these data is PubChem BioAssay (EPA / NIEHS).

As a reminder, the AC50 is the midpoint of the concentration-response curve, whichever way the signal moves.

Where “and” joins values, the source holds several entries; their conditions need not be identical. Identical values can stand only once. Results filed as inconclusive are left out. Some compounds were tested as several samples or in several runs, with calls that do not always agree. Calls of active or inactive are those of the source. The calls were made as follows, unless noted: active = hit-call score of the fitted dose curve at least 0.9, where 1 is the maximum; inactive = score below 0.9.

A short description of assay [1]: CCTE_Shafer_MEA_dev_AB: CCTE's Alamar Blue Assay for Cytotoxicity in the Neural Network Formation Assay, Shafer Lab (AID 2284083; active = hit-call score of the fitted dose curve at least 0.9, where 1 is the maximum;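 also: resazurin reduction fluorescence as viability of cultured neurons; twelve days of exposure from plating with re-dosing on DIV 5 and 9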). In a few lines: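 Rat cortical primary cultures, 1.5 x 10^5 cells/well on MEA; continuous compound exposure over 12 days of network development, re-dosed with full medium change DIV 5 and 9. Alamar Blue fluorescence; loss of signal = cytotoxicity vs DMSO baseline.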

Assay [2] can be described thus: CCTE_Shafer_MEA_dev_mutual_information_norm: CCTE's Neural Network Formation Assay for Mutual Information Normalization, Shafer Lab (AID 2284091).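 As to AC50: mutual information between electrodes summarised as area under curve across four recording days; potency is for a decrease in mutual information relative to DMSO.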 In a few lines: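 Primary rat cortical neurons on PEI-coated 48-well MEA plates, 1.5 x 10^5 cells/well, exposed from day 0 through day 12 with re-dosing at DIV 5 and 9. Mutual information between electrodes recorded days 5, 7, 9, 12; trapezoidal AUC, loss-of-signal fit versus DMSO.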

Assay [3] can be described thus: CCTE_Shafer_MEA_dev_correlation_coefficient_mean: CCTE's Neural Network Formation Assay for Mean Correlation Coefficient, Shafer Lab (AID 2284093).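 As to AC50: well mean pairwise spike train correlation integrated as AUC over recording days 5 to 12; potency fitted for loss of correlation relative to DMSO vehicle wells.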 In a few lines: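 Rat cortical cultures, 1.5 x 10^5 cells/well, dosed from day 0 for 12 days. Spontaneous spikes recorded DIV 5/7/9/12; electrode-pair correlation coefficients averaged, AUC taken. Fit in loss direction vs DMSO.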

Assay [4] can be described thus: IUF_NPC1b_proliferation_BrdU_72hr: Leibniz Research Institute for Environmental Medicine (IUF) 72-hour Neural Progenitor Cell Bromodeoxyuridine (BrdU) Proliferation Assay (NPC1b) (AID 2284207). In a few lines:
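BrdU luminescence ELISA quantified DNA synthesis over the last 16 h of a 72 h exposure, fitted against DMSO. Primary hNPC spheres from gestational week 16-19 cortex grown with EGF/FGF at 37C, pH 7.2-7.6.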

Assay [5] can be described thus: IUF_NPC1a_proliferation_area_72hr: Leibniz Research Institute for Environmental Medicine (IUF) 72-hour Neural Progenitor Cell Proliferation Area Assay (NPC1a) (AID 2284208). In a few lines:
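Proliferation is scored as sphere area gain in primary human fetal neural progenitors treated for 72 h in EGF/FGF-containing medium. Viability, LDH and BrdU readouts come from the same wells.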

A short description of assay [6]: IUF_NPC1_viability_72hr: Viability Assessment at 72 hours in the Leibniz Research Institute for Environmental Medicine (IUF) Neural Progenitor Cell Proliferation Assay (NPC1) (AID 2284209). In a few lines: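 Human fetal-cortex neural progenitor spheres (0.25–0.35 mm, one per well) grown in EGF/FGF proliferation medium at 37C, pH 7.2-7.6, exposed 72 h without renewal; viability read as alamar blue resazurin-to-resorufin fluorescence relative to DMSO.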

Assay [7] is described as follows: CCTE_Mundy_HCI_Cortical_Synap_Neur_Matur_NeuriteSpotCountPerNeuriteLength: CCTE's Synaptogenesis and Neurite Maturation Assay in rat cortical cells for Neurite Spot Count per Neurite Length, Mundy Lab (AID 2284210). In a few lines: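 Rat primary cortical cultures, AraC added at DIV 5 to suppress glia; chemical exposure from DIV 7 to DIV 12. Fixed cells stained for MAP2 and synaptophysin plus Hoechst; synaptophysin puncta per neurite length quantified by high-content imaging, relative to DMSO.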

Assay [8] in a line: CCTE_Mundy_HCI_Cortical_Synap_Neur_Matur_BPCount: CCTE's Synaptogenesis and Neurite Maturation Assay in rat cortical cells for Branch Point Count, Mundy Lab (AID 2284211). In a few lines:
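Branch point number is quantified by automated imaging of fluorescently labelled neurites and synapses in rat primary cortical neurons exposed from DIV 7 to DIV 12. Activity is analysed relative to DMSO negative control.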

Assay [9] is described as follows: CCTE_Mundy_HCI_Cortical_NOG_NeuriteLength: CCTE's Neurite Outgrowth Assay in rat cortical cells for Neurite Length, Mundy Lab (AID 2284213).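 As to AC50: neurites imaged about 48 to 50 h after chemical exposure began.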 In a few lines: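 Neurite length was read by high-content imaging of βIII-tubulin-labelled neurites in rat primary cortical cultures. Activity was fitted relative to DMSO.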
A short description of assay [10]: CCTE_Mundy_HCI_Cortical_Synap_Neur_Matur_NeuriteLength: CCTE's Synaptogenesis and Neurite Maturation Assay in rat cortical cells for Neurite Length, Mundy Lab (AID 2284214). In a few lines: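 Rat primary cortical cells were plated, treated with AraC at DIV 5 to arrest glial growth, then chemical-dosed with media change at DIV 7 through DIV 12. Fixed cells stained for MAP2, synaptophysin and Hoechst; neurite length quantified by high-content imaging.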

Assay [11] can be described thus: CCTE_Mundy_HCI_Cortical_Synap_Neur_Matur_SynapseCount: CCTE's Synaptogenesis and Neurite Maturation Assay in rat cortical cells for Synapse Count, Mundy Lab (AID 2284218). In a few lines:
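Rat primary cortical cells in 96-well plates received AraC at DIV 5 and were dosed with chemicals at DIV 7 with media change, through DIV 12 (288.33 h). Synapses per neuron counted by high-content imaging of MAP2/synaptophysin/Hoechst staining, versus DMSO baseline.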

Assay [12] is described as follows: CCTE_Mundy_HCI_hN2_NOG_NeuriteCount: CCTE's Neurite Outgrowth Assay in human hN2 cells for Neurite Count, Mundy Lab (AID 2284219; active = hit-call score of the fitted dose curve at least 0.9, where 1 is the maximum). In a few lines:
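In this morphology assay, hNP1-derived neurons received test chemical 2 h post-plating and were fixed two days later in warm paraformaldehyde/sucrose containing Hoechst 33342. Neurites, labelled by rabbit anti-βIII-tubulin (1:800) and Alexa Fluor-488 (1:500), were counted automatically.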

Assay [13] can be described thus: CCTE_Mundy_HCI_hN2_NOG_NeuriteLength: CCTE's Neurite Outgrowth Assay in human hN2 cells for Neurite Length, Mundy Lab (AID 2284220; active = hit-call score of the fitted dose curve at least 0.9, where 1 is the maximum). In a few lines: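 Read-out is neurite length from high-content imaging of βIII-tubulin/Alexa Fluor-488-labelled neurons, referenced to DMSO controls.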
The nature of assay [14]: CCTE_Mundy_HCI_hN2_NOG_NeuronCount: CCTE's Neurite Outgrowth Assay in human hN2 cells for Neuron Count, Mundy Lab (AID 2284221; active = hit-call score of the fitted dose curve at least 0.9, where 1 is the maximum). In a few lines:
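Read-out is the number of betaIII-tubulin-positive neurons imaged by automated high-content analysis, with DMSO as negative control.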

Assay [15] is described as follows: CCTE_Mundy_HCI_Cortical_Synap_Neur_Matur_NeuriteCount: CCTE's Synaptogenesis and Neurite Maturation Assay in rat cortical cells for Neurite Count, Mundy Lab (AID 2284222).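 As to outcome: exposure from day 7 to day 12 in vitro with readout at day 12.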 In a few lines: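 Primary rat cortical cells were plated, treated with AraC at DIV 5, then exposed to chemicals from DIV 7 through DIV 12. After fixation and immunostaining for MAP2 and synaptophysin, imaging quantified neurites, with DMSO as the negative control.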

A short description of assay [16]: CCTE_Mundy_HCI_Cortical_Synap_Neur_Matur_CellBodySpotCount: CCTE's Synaptogenesis and Neurite Maturation Assay in rat cortical cells for Cell Body Spot Count, Mundy Lab (AID 2284223). In a few lines:
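Synapse number at neuronal cell bodies was quantified as synaptophysin puncta per neuron in rat cortical cultures exposed from DIV 7 to DIV 12. Values were normalised to DMSO.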

The nature of assay [17]: TAMU_PeakParms_SingleDonor1434_Chronotropy: Texas A&M University (TAMU) 1.5-hr Human Induced Pluripotent Stem Cell (iPSC)-derived Cardiomyocytes Calcium (Ca+2) Flux Assay for Cardiotoxicity: Chronotropy (changes in peak frequency) (AID 2284217). Conditions: actives raise or lower the signal. In a few lines: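 iPSC-CMs, donor 1434; 4 conc (0.2–100 uM), 0.5% v/v DMSO, 90 min, 37C/5% CO2; Ca2+ flux fluorescence → peak.freq.avg; peak.freq.avg = 0 dropped; bidirectional fit vs DMSO; EC05 POD.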

Assay [18] can be described thus: CCTE_Mundy_HCI_Cortical_NOG_NeuriteCount: CCTE's Neurite Outgrowth Assay in rat cortical cells for Neurite Count, Mundy Lab (AID 2284212).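 Also: cells fixed about two days after chemical exposure began.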 In a few lines:
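Neurite number per cell from high-content imaging of betaIII-tubulin immunostaining, with Hoechst nuclear counterstain.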

Turning to `CCOC(=O)CC(SP(=S)(OC)OC)C(=O)OCC` (stereo not drawn), the AC50 is 22.9 µM (active) and 25.1 µM (active) in [1]; 7.87 µM (active) and 3.88 µM (active) in [2]; 12.7 µM (active) and 22.6 µM (active) in [3]; 50 µM (active) in assay [8]; 77.6 µM (active) and 15 µM (active) in assay [9]; 61.9 µM (active) in assay [10]. Moreover, the AC50 is 50 µM (active) in assay [11], 34.8 µM (active) in assay [12], 34.2 µM (active) in [13] and 33.6 µM (active) in [14]. The outcome in assay [4], in [5], in assay [6], in [7], in [8] and in assay [10] was inactive. Also, the compound was called inactive in assay [11], in assay [15] and in [16].
With `Oc1ccccc1-c1ccccc1`, the AC50 in assay [17] is 45.1 µM (active).
Turning to `CCOc1cc(Oc2ccc(C(F)(F)F)cc2Cl)ccc1[N+](=O)[O-]`, the AC50 was 30 µM (active) in [1]; 4.49 µM (active) in [2]; 6.5 µM (active) in [3]; 14.3 µM (active) in [7]; 14.8 µM (active) in assay [8]; 50 µM (active) in assay [9]. Besides, the AC50 in assay [10] was 16.1 µM (active); in assay [11] it was 11.9 µM (active); in [15], 16.6 µM (active); in [16] it was 14.3 µM (active). Also, the compound was classed as inactive in assay [4], in assay [5] and in assay [6].
Turning to `CNC(=O)ON=CC(C)(C)SC`, the compound was classed as inactive in assay [1], in [2], in assay [3], in assay [4], in [5] and in [6]. The compound was called inactive in [7], in assay [8], in assay [18], in [9], in assay [10] and in [17]. Besides, the call in [11], in assay [12], in [13], in assay [14], in assay [15] and in [16] was inactive.
Regarding `CCNc1nc(Cl)nc(NC(C)C)n1`, the result in assay [2] and in assay [3] was inactive.
Take `C=CCC1=C(C)[C@@H](OC(=O)[C@@H]2[C@@H](C=C(C)C)C2(C)C)CC1=O`: the AC50 in assay [1] was 1.98 µM (active); in assay [2] it was 2.61 µM (active); in assay [7], 20.5 µM (active); in assay [8], 26.6 µM (active); in assay [10], 23.9 µM (active); in assay [11], 22.2 µM (active). Besides, the AC50 in assay [15] is 23.7 µM (active); in [16], 21.8 µM (active). For the same compound, the outcome in assay [18] and in [9] was inactive.
